Many of the other results were omitted from the sample, so hits are more common in it than they were.
RGS4 inhibitor = Inhibitors of Regulator of G Protein Signaling (RGS) 4: qHTS; Regulator of G-protein signaling 4 (Homo sapiens), P49798; Transcreener GDP fluorescence polarization, RGS4-accelerated GTP hydrolysis; Potency, µM (series often up to 114 µM), inactives show at the top dose activity change, negative = inhibition, most hits filed as inhibitors; actives 0.039% (n = 390,000); active = well fitted inhibition curve with a large enough effect; inconclusive = small, poorly fitted or top-dose-only effect; inactive = no such curve, though single readings can be large or run the other way; also: potency is read from the fitted curve at half-maximal effect; % is scaled to controls: 0 for no effect and ±100 for the full control effect; nearly all actives have a fitted effect of over 75% in size
Target sequence (P49798 whole entry, looked up): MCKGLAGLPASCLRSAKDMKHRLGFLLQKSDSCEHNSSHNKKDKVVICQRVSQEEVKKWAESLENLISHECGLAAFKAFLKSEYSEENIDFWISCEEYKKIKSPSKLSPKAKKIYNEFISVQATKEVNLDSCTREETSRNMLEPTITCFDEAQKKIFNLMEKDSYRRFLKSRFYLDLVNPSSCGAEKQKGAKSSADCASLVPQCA
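MLSMR compounds (23 nl, pin-transferred) preincubated 10 min at room temperature with a 500nM (2x) first reagent, then RGS4 at 900nM (2x) plus Transcreener GDP mix added; fluorescence polarization (620/688 nm) read before and after 90 min at 30 °C.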
Menin-MLL FL inh = qHTS Assay for Inhibitors Targeting the Menin-MLL Interaction in MLL Related Leukemias: Competition With Fluorescein Labeled MLL-derived Peptide; FP activity change, % at 61.4 µM; 290,000 tested, under 10 active; Fluorescence polarization, fluorescein-MLL peptide displacement from menin; active = well fitted curve in the direction sought with a large enough effect in the polarisation, not every such curve was filed as active; inconclusive = small, poorly fitted or top-dose-only effect, or effect the other way, or a change in a side signal; inactive = no such curve, though single readings can be large or run the other way; the % refers to the polarisation; also: % of control where 0% means no effect
Menin MLL FP TR = qHTS Assay for Inhibitors Targeting the Menin-MLL Interaction in MLL Related Leukemias: Competition With Texas Red Labeled MLL-derived Mutant Peptide; Potency, µM (doses to about 61.6 µM), inactives show top-dose FP activity change, negative = inhibition, most hits filed as inhibitors; actives 0.23% (n = 270,000); AID 1768, 2009; O00255; Menin + Texas Red MLL mutant peptide, fluorescence polarization; active = well fitted inhibition curve with a large enough effect in the polarisation, with a control signal flat, not every such curve was filed as active; inconclusive = small, poorly fitted or top-dose-only effect, or effect the other way, or a change in a side signal; inactive = no such curve, though single readings can be large or run the other way; the % refers to the polarisation; also: potency is read from the fitted curve at half-maximal effect; % of control where 0% means no effect
ERG-DNA inh = qHTS for Small Molecule Inhibitors of the ERG Ets/DNA interaction; fluorescence polarization, His-ERG Ets domain / labelled DNA; Potency, µM (top dose mostly 76.9 µM), for the others: at the top dose FP activity, negative = inhibition, hits mostly inhibitors; actives 0.028% (n = 370,000); active = well fitted inhibition curve with a large enough effect in the polarisation, with a control signal flat; inconclusive = small, poorly fitted or top-dose-only effect, or effect the other way, or a change in a side signal; inactive = no such curve, though single readings can be large or run the other way; the % refers to the polarisation;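 also: polarization taken with two DNA probes labelled with fluorescein and Texas red; potency is read from the fitted curve at half-maximal effect; % of control where 0% means no effect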
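His-tagged ERG Ets domain (1 uM in the protein solution; 300mM KCl, 50mM Tris-HCl, 1mM EDTA, 1mM DTT, pH 7.5) received compound, then a probe mix of 5 nM fluorescein-DNA and 100nM Texas-615-DNA. Fluorescence polarization was read for both dyes.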
MLL CXXC-DNA inh = qHTS Fluorescence Polarization Assay for Inhibitors of MLL CXXC domain - DNA interaction; Histone-lysine N-methyltransferase 2A (Homo sapiens), Q03164; MLL-CXXC / FITC-HOXA9 DNA fluorescence polarization; Potency, µM (series often up to 115 µM), without a hit: top-dose activity change, negative = inhibition, actives largely listed as inhibitors; actives 0.037% (n = 290,000); active = well fitted inhibition curve with a large enough effect in the polarisation, with a control signal flat, not every such curve was filed as active; inconclusive = small, poorly fitted or top-dose-only effect, or effect the other way, or a change in a side signal; inactive = no such curve, though single readings can be large or run the other way; the % refers to the polarisation; also: potency is read from the fitted curve at half-maximal effect
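Fluorescence polarization: 7 uM MLL-CXXC (stock) preincubated 5 min with compounds, then 50 nM fluorescein-HOX-A9 DNA (stock) added; 30 min ambient. Buffer 50 mM Tris-HCl pH 7.5, 50 mM NaCl, 1 mM DTT, 0.05% BSA.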
PTAP TSG101 blk = qHTS Assay for Iinhibitors of HIV-1 Budding by Blocking the Interaction of PTAP/TSG101; 340,000 tested, under 10 active; Potency, µM (top dose mostly 115 µM), without a hit: top-dose activity change, negative = inhibition, hits mostly inhibitors; Fluorescence polarization, FITC-PTAP peptide / Tsg101 binding; active = well fitted inhibition curve with a large enough effect in the main read-out, with a control signal flat, not every such curve was filed as active; inconclusive = small, poorly fitted or top-dose-only effect, or effect the other way, or a change in a side signal; inactive = no such curve, though single readings can be large or run the other way; also: potency is read from the fitted curve at half-maximal effect; % of control where 0% means no effect
Target sequence (Q99816 whole entry, looked up): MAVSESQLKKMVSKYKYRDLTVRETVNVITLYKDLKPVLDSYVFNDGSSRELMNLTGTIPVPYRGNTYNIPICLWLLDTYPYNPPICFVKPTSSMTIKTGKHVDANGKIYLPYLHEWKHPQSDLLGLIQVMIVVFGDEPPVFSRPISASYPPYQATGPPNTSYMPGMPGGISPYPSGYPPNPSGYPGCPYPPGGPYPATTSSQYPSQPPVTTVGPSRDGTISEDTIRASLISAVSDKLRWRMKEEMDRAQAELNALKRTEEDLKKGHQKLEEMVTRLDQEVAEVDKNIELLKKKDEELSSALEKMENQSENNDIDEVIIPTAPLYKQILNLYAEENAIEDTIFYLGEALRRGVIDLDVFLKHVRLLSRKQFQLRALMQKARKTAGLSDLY
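Steps: Tsg101 binding domain dispensed (10 uM final), compounds pinned in DMSO, FITC-labeled PTAP-motif peptide added (50 nM final); after 20 min binding at room temperature, polarization measured.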
* marks the source's active call; other numbers are inactive results; i = inactive; ? = inconclusive; / = not tested or not shown; ! = not confirmed by another sample; [ ] = remark or other dose.

SMILES | RGS4 inhibitor | Menin-MLL FL inh | Menin MLL FP TR | ERG-DNA inh | MLL CXXC-DNA inh | PTAP TSG101 blk
O=C1N(Cc2cccnc2)C[C@@H]2C[C@@H](c3ccccc3C(F)(F)F)N3CCC[C@@]123 | 23% | 3 | / | 32µM* | -2% | -1%
CCCCCCCCCCCCCC(=O)OCC(COP(=O)([O-])OCC[N+](C)(C)C)OC(=O)CCCCCCCCCCCCC (stereo not given) | / | -6 | -10% | / | 5% | /
CC(C)N1CC2=C(OC(N)=C(C#N)C2c2cccnc2)/C(=C/c2cccnc2)C1 (stereo not given) | -36% | -10 | 25µM* | -23% | -22% | -7%
CC(NC(=O)C1CCCN1C(=O)CN)C(=O)O (stereo not given) | / | 2 | 1% | / | / | /
CCC(=Nc1ccc(N)cc1)C1=C(O)C(C(=O)OC)C(C)(C)CC1=O (stereo not given) | -10% | ? | 32µM* | / | 3% | -2%
C=CCOc1ccc(C2OC34CCCCC3C(C#N)(C#N)C2(C#N)C(=N)O4)cc1 (stereo not given) | -11% | ? | -19% | ? | -15% | ?
COc1ccc(OC)c(C(=O)C(=O)c2cc(OC)ccc2OC)c1 | 17% | / | / | 6% | / | 7%
O=C(CSc1nnnn1-c1ccccc1)Nc1ncc(Cc2ccccc2Cl)s1 | -25% | 4 | 0% | -7% | -5% | -6%
COc1cc2ccc(=O)oc2cc1O | -19% | ? | -2%[24.8 µM] | -1% | / | -6%
CCCCOc1ccc(C2OC34CCCCC3C(C#N)(C#N)C2(C#N)C(=N)O4)cc1 (stereo not given) | -12% | ? | / | -5% | 9% | ?
CSC1=NSC2=NC(=O)/C(=C\c3coc4ccccc4c3=O)C(=N)N12 | ? | ? | ? | / | ? | 35µM*
Cn1c(=S)[nH]c(=O)c2ncc(=O)[nH]c21 | 2% | -3 | ? | 14µM* | -9% | 2%
CCN1/C(=C/c2ccc3cc(C)ccc3[n+]2CC)Sc2ccccc21 | -37% | ? | ? | 100% | ? | 25%
COCC(=O)NCc1ccc2c(c1)cc(C)n2C | -14% | -18 | -19% | ? | -8% | -6%
Cc1ccc(/C=C/C(=O)Nc2ccc(S(=O)(=O)Nc3onc(C)c3C)cc2)cc1 | -41% | / | / | 28µM* | -6% | ?
COc1cccc(-c2cc(C(=O)Nc3nc4ccccc4s3)c3ccccc3n2)c1 | -28% | 4 | 28µM* | / | 1% | -3%
COc1ccc(C(=O)NNC(=O)C(Cc2ccc(O)cc2)NC(=O)c2ccccc2NC(=O)c2ccc(OC)cc2)cc1 (stereo not given) | -21% | -1 | ? | 29% | 12% | -6%
Cc1ccc(-c2nn(-c3ccccc3)cc2/C=N/NC(=O)c2ccc(Br)o2)cc1 | -8% | 0 | ? | -7% | 30% | -2%
O=C(N/N=C\c1cn(-c2ccccc2)nc1-c1ccccc1)c1ccc(Br)o1 | 36% | -1 | 32µM* | 1% | 21% | -3%
CCCCC1=CC2=C(c3ccco3)C(=O)C(C)(OC(=O)c3ccc(Cl)nc3)C(=O)C2=CO1 (stereo not given) | / | 23 | 35% | / | / | /
COc1cc(C/C=C\c2ccccc2)c(OC)cc1O | / | -2 | ? | / | / | /
CCN1C(=O)[C@H]2[C@H]3[C@H](O)[C@H](O)C/C(=N/OCc4ccccc4)[C@H]3CC[C@@H]2C1=O | / | 5[11.7 µM] | 3%[11.7 µM] | / | / | /
O=c1c(CCc2ccccc2)nc2cnc(N3CCOCC3)nc2n1Cc1ccc(F)cc1 | / | 11 | 3% | / | / | /
CC1=CC(=C(c2ccc(N)cc2)c2ccc(N)cc2)C=CC1=N | / | 5 | ? | / | 3% | /
CN(C)c1ccc(NC(=O)C2C3C=CC(C3)C2C(=O)O)cc1 (stereo not given) | -155% | -10 | 20µM* | -8% | ? | 1%
SMILES | RGS4 inhibitor | Menin-MLL FL inh | Menin MLL FP TR | ERG-DNA inh | MLL CXXC-DNA inh | PTAP TSG101 blk
COc1ccc(N2CCN(C(=O)c3cc4cc(Cl)ccc4[nH]3)CC2)cc1 | -3% | -2 | 32µM* | -2% | -14% | 1%
CCCCCCCCCCCCCCCC(=O)OCC(COC(=O)CCCCCCCCCCCCCCC)OC(=O)CCCCCCCCCCCCCCC | / | -3 | 2% | / | -4% | /
O=C(CNCC1CCCO1)Nc1ccc(N2CCCCCC2)cc1 (stereo not given) | -8% | 2 | 14µM* | -1% | 8% | /
COc1cccc(C2=Nn3c(nnc3-c3ccccc3C)SC2)c1 | / | -4 | -20% | / | / | /
CCCCC(=O)OCC(=O)[C@]1(O)Cc2c(O)c3c(c(O)c2[C@H](OC2CC(NC(=O)C(F)(F)F)C(O)C(C)O2)C1)C(=O)c1c(OC)cccc1C3=O (stereo not given in full) | / | -19 | 28µM* | / | -3% | /
Cc1cc(O)ccc1N=Cc1c(C(F)(F)F)[nH][nH]c1=O | ? | -2 | ? | 6.3µM* | -3% | -2%
N#CN=c1snc(-c2ccccc2)n1-c1ccc(Cl)cc1 | -8% | / | / | / | / | /
O=Nc1ccc2oc(=O)ccc2c1 | 6µM* | 2 | ? | / | 3% | /
Clc1ccc(Nc2nc(NCc3ccco3)nc3nccnc23)cc1 | -14% | / | / | / | / | /
COc1ccc2nc(NC(=O)C3CCN(S(=O)(=O)c4cccs4)CC3)sc2c1 | -19% | 0 | / | 4% | 15% | -4%
COc1cc(/C=N/NC(=O)C2c3ccccc3Oc3ccccc32)ccc1O | -15% | 2 | 2.8µM* | -2% | 7% | -1%
COc1ccc(-c2cc(=O)c3ccc(O)cc3o2)cc1 | 7% | 3 | 22µM*! | 35% | / | -1%
COc1ccc(OC)c(N)c1 | ? | -9 | 25µM* | -6% | 1% | -8%
COC(=O)c1c(C)[nH]c(C)c1-c1cccc([N+](=O)[O-])c1 | 9% | 2 | 42% | -5% | 0% | -3%
COc1ccc(C(=O)Nc2ccc(NC(=O)c3cccs3)cc2)cc1Cl | ? | 4 | 7.1µM* | 5% | 3% | -4%
O=c1c(-c2ccc(F)cc2)nc2cnc(N3CCNCC3)nc2n1Cc1ccc(F)cc1 | / | 0 | 16% | / | / | /

Screening data as filed in PubChem BioAssay.
